Data: the supplement of paper PMC13380429

Tested on: Vero E6 infected with SARS-CoV-2
Experiment: inhibition of SARS-CoV-2 cytopathic effect; higher = more antiviral protection, active = above 15
Conditions: 48 h

Measured: inhibition of SARS-CoV-2 cytopathic effect

COc1cn(-c2ccc(-n3cccn3)cc2F)nc(-c2ccnn2-c2ccccc2)c1=O
inactive: 1 nM 1.53% | 8.33 nM 3.16% | 100 nM 0.79% | 833.33 nM 2.26% | 10000 nM 0.75%

CSc1ccc(C(=O)/C=C/c2cc(C)c(OC(C)(C)C(=O)O)c(C)c2)cc1 [elafibranor]
inactive: 1 nM -1.98% | 8.33 nM 1.58% | 100 nM -1.18% | 833.33 nM 2.15% | 10000 nM 3.31%

O=C(NCCCCCCNC(=O)ON=C1CCCCC1)ON=C1CCCCC1
inactive: 1 nM 2.1% | 8.33 nM 0.56% | 100 nM 1.93% | 833.33 nM 2.74% | 10000 nM 2.7%

CC(C)(C)c1ccc(O)cc1 [4-tert-butylphenol]
inactive: 1 nM -0.71% | 8.33 nM 1.9% | 100 nM -1.66% | 833.33 nM 2.45% | 10000 nM 2.59%

CCCCOc1cc(CC2CNC(=O)N2)ccc1OC (stereo not given)
inactive: 1 nM -0.73% | 8.33 nM 1.6% | 100 nM -3.01% | 833.33 nM -0.63% | 10000 nM -1.88%

O=C(NC[C@H](O)CO)c1ccncc1Nc1ccc(I)cc1F
inactive: 1 nM -1.62% | 8.33 nM -4.02% | 100 nM -9.84% | 833.33 nM -13.5% | 10000 nM -14.7%

N#C/C(=C\c1cn(-c2ccccc2)c2ccccc12)C(=O)O
inactive: 1 nM -0.26% | 8.33 nM -0.12% | 100 nM -0.58% | 833.33 nM 1.6% | 10000 nM -2.52%

CC[C@H](Nc1ncnc2[nH]cnc12)c1nc2cccc(F)c2c(=O)n1-c1ccccc1 [idelalisib]
inactive: 1 nM -1.64% | 8.33 nM 2.2% | 100 nM 1.98% | 833.33 nM 3.57% | 10000 nM -3.36%

CS(=O)(=O)Nc1ccc(-c2coc3cc(OCc4cccc(C(=O)O)c4)ccc3c2=O)cc1
inactive: 1 nM -0.72% | 8.33 nM 1.73% | 100 nM -1.1% | 833.33 nM -0.83% | 10000 nM -0.08%

O=C1c2ccccc2C(=O)c2ccccc21 [anthraquinone]
inactive: 1 nM -2.37% | 8.33 nM -0.48% | 100 nM -1.17% | 833.33 nM 1.54% | 10000 nM 0.18%

O=C(Nc1cnc(Cl)nc1)c1ccc(F)c(F)c1
inactive: 1 nM 1.95% | 8.33 nM 1.13% | 100 nM 2.59% | 833.33 nM -0.85% | 10000 nM 0.14%

NS(=O)(=O)OC[C@@H]1C[C@@H](n2ccc3c(N[C@H]4CCc5ccccc54)ncnc32)C[C@@H]1O [pevonedistat]
inactive: 1 nM 1.08% | 8.33 nM 1.45% | 100 nM 2.73% | 833.33 nM -1.35% | 10000 nM -9.75%

CN1CCC(=C2c3ccccc3CC(=O)c3sccc32)CC1 [ketotifen]
inactive: 1 nM 1.19% | 8.33 nM 4.8% | 100 nM 2.53% | 833.33 nM 1.27% | 10000 nM -3.64%

CNNCc1ccc(C(=O)NC(C)C)cc1 [procarbazine]
inactive: 1 nM -1.55% | 8.33 nM 4.48% | 100 nM -0.09% | 833.33 nM 2.14% | 10000 nM 0.27%

NCCNCCNCCN [trientine]
inactive: 1 nM -0.43% | 8.33 nM 2.23% | 100 nM 1.04% | 833.33 nM 2.74% | 10000 nM -1.84%

COc1ccc(Oc2c(Cl)cnn(C3c4ccccc4-c4ccccc43)c2=O)cc1
inactive: 1 nM -3.45% | 8.33 nM -3.66% | 100 nM 0.55% | 833.33 nM -0.63% | 10000 nM -0.88%
